About 79,000 compounds went through this panel and 15% of them were active in at least one assay; those are over-represented in the sample as a whole. The source made the active and inactive calls. Rule as the data show it: active = growth inhibition above about 70%; inactive = the rest.
How the values were obtained:
[1] = NCI Yeast Anticancer Drug Screen. Data for the rad52 strain (AID 147);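 also: 0% = growth of vehicle-treated control cultures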; conditions: S. cerevisiae rad52 mutant growth inhibition, stronger effect = higher value
Procedure, shortened: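 Yeast strain carrying a DNA damage repair alteration was exposed to test compounds. Growth inhibition was measured relative to vehicle-treated controls.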

[2] = NCI Yeast Anticancer Drug Screen. Data for the wt1 strain (AID 149);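 also: 0% = growth of vehicle-treated wt1 cultures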; conditions: S. cerevisiae wt1 strain (SPY 50644) growth inhibition, stronger effect = higher value
Procedure, shortened: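 The wt1 strain was treated with compounds, and growth was compared with vehicle-treated cultures to give inhibition.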

[3] = NCI Yeast Anticancer Drug Screen. Data for the rad50EPP+ strain (AID 151);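 also: 0% = growth of vehicle-treated control cultures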; conditions: S. cerevisiae rad50 mutant strain, stronger effect = higher value
Procedure, shortened: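 Yeast strain carrying rad50 alteration (rad50EPP+) exposed to compounds; growth inhibition measured relative to vehicle-treated controls.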

[4] = NCI Yeast Anticancer Drug Screen. Data for the rad50 strain (AID 155);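 also: 0% = growth of vehicle-only cultures of the same strain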; conditions: S. cerevisiae rad50 strain growth inhibition, stronger effect = higher value
Procedure, shortened: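 Cells are treated with compound, grown, and their growth is then scored against vehicle-only cultures of the same repair-deficient yeast strain.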

[5] = NCI Yeast Anticancer Drug Screen. Data for the mec2-1 strain (AID 157); conditions: S. cerevisiae mec2-1 strain, stronger effect = higher value
Procedure, shortened: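 mec2-1 yeast strain, carrying an alteration in DNA damage repair or cell cycle control, was exposed to compounds; growth inhibition was measured relative to vehicle-treated controls.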

[6] = NCI Yeast Anticancer Drug Screen. Data for the rad14 strain (AID 159);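 also: 0% = growth of vehicle-treated control cultures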; conditions: S. cerevisiae rad14 strain growth inhibition, stronger effect = higher value
Procedure, shortened: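 Readout: yeast growth inhibition, referenced to vehicle-only cultures. Strain bears a defined alteration in DNA damage repair.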

[7] = NCI Yeast Anticancer Drug Screen. Data for the sgs1 mgt1 strain (AID 161);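 also: 0% = growth of cultures given vehicle only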; conditions: S. cerevisiae sgs1 mgt1 strain, stronger effect = higher value
Procedure, shortened: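 Yeast cells carrying a defined DNA-repair defect were exposed to test compounds. Growth inhibition was measured relative to vehicle-treated controls.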

[8] = NCI Yeast Anticancer Drug Screen. Data for the CLN2oe strain (AID 163);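 also: 0% = growth of vehicle-only control cultures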; conditions: S. cerevisiae CLN2oe strain, stronger effect = higher value
Procedure, shortened: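 Yeast cells carrying a defined cell-cycle control alteration were exposed to test compounds. Growth inhibition was scored against vehicle-treated control cultures.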

[9] = NCI Yeast Anticancer Drug Screen. Data for the cln2 rad14 strain (AID 165);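 also: 0% = growth equal to vehicle treated cultures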; conditions: S. cerevisiae cln2 rad14 strain, stronger effect = higher value
Procedure, shortened: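 Yeast carrying cln2 and rad14 alterations (cell cycle control and DNA damage repair) were exposed to compounds. Growth inhibition was measured against vehicle-treated controls.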

[10] = NCI Yeast Anticancer Drug Screen. Data for the bub3 strain (AID 167); conditions: S. cerevisiae bub3 mutant strain, stronger effect = higher value
Procedure, shortened: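 Part of a panel of yeast mutants defective in DNA damage repair or cell cycle regulation. Each strain is grown with compound, and inhibition is calculated relative to solvent-treated cultures.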

[11] = NCI Yeast Anticancer Drug Screen. Data for the wt2 strain (AID 169);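 also: 0% = growth of vehicle-treated yeast cultures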; conditions: S. cerevisiae wt2 strain growth inhibition, stronger effect = higher value
Procedure, shortened: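 Yeast cells were exposed to test compounds, and growth inhibition was measured relative to vehicle-treated controls.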

[12] = NCI Yeast Anticancer Drug Screen. Data for the sgs1 strain (AID 173);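 also: 0% = growth of vehicle-only control cultures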; conditions: S. cerevisiae sgs1 mutant, stronger effect = higher value
Procedure, shortened: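 Yeast mutant strains carrying defined defects in DNA damage repair or cell cycle control were exposed to test compounds. Growth inhibition was scored against vehicle-treated controls.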

[13] = NCI Yeast Anticancer Drug Screen. Data for the mlh1 rad18 strain (AID 175); conditions: S. cerevisiae mlh1 rad18 strain growth inhibition, stronger effect = higher value
Procedure, shortened: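 Growth inhibition of the yeast strain was measured after compound exposure and expressed relative to vehicle-treated controls. The strain carries defined defects in DNA damage repair.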

[14] = NCI Yeast Anticancer Drug Screen. Data for the rad18 strain (AID 177); conditions: S. cerevisiae rad18 mutant growth inhibition, stronger effect = higher value
Procedure, shortened: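 Yeast carrying a defined DNA damage repair alteration were exposed to compounds. Growth inhibition was expressed relative to vehicle-treated controls.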

[15] = at 5.0 µM (retest, dose inferred, filed as 0.5)
[16] = at 50.0 µM (retest, dose inferred, filed as 5.0)

Measured: growth inhibition

CC(/C=C/c1ccc(Cl)cc1)=N\NC(=S)NCC(C)C
inactive: [1]; at 1.2 µM -1% | [1]; at 3.7 µM -4% | [1]; at 11.0 µM 4% | [1]; at 33.0 µM 5% | [1]; at 100.0 µM 33% | [2]; at 1.2 µM -2% | [2]; at 3.7 µM -5% | [2]; at 11.0 µM 1% | [2]; at 33.0 µM -1% | [2]; at 100.0 µM 21% | [3]; at 1.2 µM -3% | [3]; at 3.7 µM -5% | [3]; at 11.0 µM 10% | [3]; at 33.0 µM 12% | [3]; at 100.0 µM 28% | [4]; at 1.2 µM -1% | [4]; at 3.7 µM 1% | [4]; [15] 1% | [4]; at 11.0 µM 4% | [4]; at 33.0 µM 11% | [4]; [16] 42% | [4]; at 50.0 µM 39.8% | [4]; at 100.0 µM 34% | [5]; at 1.2 µM -2% | [5]; at 3.7 µM -3% | [5]; [15] -9% | [5]; at 11.0 µM -4% | [5]; at 33.0 µM -1% | [5]; [16] 7% | [5]; at 50.0 µM 66.7% | [5]; at 100.0 µM 30% | [6]; at 1.2 µM 1% | [6]; at 3.7 µM -1% | [6]; at 11.0 µM -2% | [6]; at 33.0 µM 5% | [6]; at 100.0 µM 24% | [7]; [15] 46% | [8]; at 1.2 µM 0% | [8]; at 3.7 µM -8% | [8]; at 11.0 µM -8% | [8]; at 33.0 µM 5% | [8]; at 100.0 µM 28% | [9]; [15] 3% | [9]; [16] 37% | [9]; at 50.0 µM 17.6% | [10]; at 1.2 µM -1% | [10]; at 3.7 µM -1% | [10]; [15] 27% | [10]; at 11.0 µM -6% | [10]; at 33.0 µM 5% | [10]; [16] 68% | [10]; at 100.0 µM 37% | [11]; at 1.2 µM -7% | [11]; at 3.7 µM -5% | [11]; at 11.0 µM -12% | [11]; at 33.0 µM -2% | [11]; at 100.0 µM 24% | [12]; at 1.2 µM -13% | [12]; at 3.7 µM -8% | [12]; at 11.0 µM -6% | [12]; at 33.0 µM 7% | [12]; at 100.0 µM 34% | [13]; [15] 32% | [13]; [16] 64% | [14]; at 1.2 µM -7% | [14]; at 3.7 µM -4% | [14]; at 11.0 µM -1% | [14]; at 33.0 µM 3% | [14]; at 100.0 µM 32%
active: [7]; [16] 72% | [7]; at 50.0 µM 77.8% | [10]; at 50.0 µM 85.4% | [13]; at 50.0 µM 77.3%

Reference: PubChem BioAssay (NCI)
